Measured values: PubChem BioAssay (EPA / NIEHS)
More than one record can exist for a structure, and the calls need not agree. Calls of active or inactive are those of the source. How the source made its calls: active means hit-call score of the fitted dose curve at least 0.9, where 1 is the maximum; inactive means score below 0.9.

Assays:
[1] = ATG_GRE_CIS: Attagene CIS-FACTORIAL HepG2 Assay for human Glucocorticoid Response Elements (GRE) (AID 2282947); conditions: HepG2 GRE cis-reporter, Attagene multiplex mRNA; actives raise or lower the signal
Summary of the method: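 Following 24 h chemical exposure of transiently transfected HepG2 cells, total RNA was reverse-transcribed and reporter cDNA amplified, fluorescently labelled and sized by capillary electrophoresis. Signal gain or loss was fitted relative to DMSO vehicle.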

[2] = ATG_ISRE_CIS: Attagene CIS-FACTORIAL HepG2 Assay for human Interferon Regulatory Factor 1 (IRF1) binding to an Interferon-Stimulated Response Element (ISRE) (AID 2282948); conditions: HepG2 ISRE cis-reporter (Attagene), mRNA transcription readout; actives raise or lower the signal
Summary of the method: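 Cell-based cis-reporter assay; HepG2; 24 h exposure; reporter mRNA by RT-PCR plus capillary electrophoresis fluorescence; activity in either direction scored relative to DMSO.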

[3] = ATG_M_32_CIS: Attagene CIS-FACTORIAL HepG2 Assay for M32 Transcription Factor (Internal Marker) (AID 2282949); conditions: HepG2 Attagene cis-factorial M32 reporter, mRNA; actives raise or lower the signal;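 further: background control marker of the multiplexed CIS panel rather than a real target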
Summary of the method: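 Fluorescent capillary electrophoresis peaks of HpaI-digested, FAM-labelled RT-PCR reporter products give the signal. Source: transiently transfected human liver HepG2 cells, 24 h after chemical dosing; bidirectional fitting against DMSO.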

[4] = ATG_M_06_CIS: Attagene CIS-FACTORIAL HepG2 Assay for M06 Transcription Factor (Internal Marker) (AID 2282950); conditions: HepG2 Attagene CIS-FACTORIAL M06 internal marker reporter; actives raise or lower the signal
Summary of the method: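 Serves as a background control readout. Transfected HepG2 exposed to compounds for 24 h, then reporter transcripts quantified by fluorescent RT-PCR and capillary electrophoresis. Both directions fitted against DMSO baseline.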

[5] = target: Hypoxia-inducible factor 1-alpha (Homo sapiens) (UniProt Q16665); experiment: ATG_HIF1a_CIS: Attagene CIS-FACTORIAL HepG2 Assay for human Hypoxia Inducible Factor 1 (HIF1A) (AID 2282951); conditions: HepG2 Attagene cis-factorial HIF1a reporter transcription; actives raise or lower the signal
Summary of the method: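 Endogenous-TF cis reporter readout, human HepG2 cells, 24 h incubation; mRNA detected via RT-PCR and capillary electrophoresis fluorescence; DMSO-normalised bidirectional fitting.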

[6] = target: Hepatocyte nuclear factor 6 (Homo sapiens) (UniProt Q9UBC0); experiment: ATG_HNF6_CIS: Attagene CIS-FACTORIAL HepG2 Assay for human Hepatocyte Nuclear Factor 6 (HNF6) (AID 2282952); conditions: HepG2 Attagene cis-factorial HNF6 reporter transcription; actives raise or lower the signal
Summary of the method: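 HepG2 cells transiently transfected with cis-element-driven multiplexed reporter units measuring endogenous transcription factor activity. After 24 h exposure, reporter mRNA quantified by RT-PCR, FAM-labelled fragments and capillary electrophoresis; bidirectional fitting versus DMSO.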

[7] = target: Heat shock factor protein 1 (Homo sapiens) (UniProt Q00613); experiment: ATG_HSE_CIS: Attagene CIS-FACTORIAL HepG2 Assay for human Heat Shock Transcription Factor 1 (HSE) (AID 2282953); conditions: HepG2 HSE cis-reporter, Attagene RNA transcription; actives raise or lower the signal
Summary of the method: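 Endogenous transcription factor activity in transiently transfected HepG2, read as reporter mRNA by RT-PCR with fluorescent capillary electrophoresis after 24 h. Gain or loss of signal fitted versus DMSO baseline.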

[8] = ATG_MRE_CIS: Attagene CIS-FACTORIAL HepG2 Assay for human Metal Responsive Element (MRE) (AID 2282954); conditions: HepG2 MRE cis-reporter transcription, Attagene multiplex; actives raise or lower the signal
Summary of the method: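 Step one: transfect HepG2 with cis-regulated reporter units. Step two: dose 24 h. Step three: isolate RNA, RT-PCR, 6-FAM label, HpaI digest, capillary electrophoresis. Fit bidirectionally to DMSO.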

[9] = ATG_PBREM_CIS: Attagene CIS-FACTORIAL HepG2 Assay for human Phenobarbital-responsive Enhancer Module (PBREM) (AID 2282955); conditions: HepG2 PBREM cis-reporter, Attagene multiplexed transcription; actives raise or lower the signal
Summary of the method: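 Readout: reporter mRNA, fluorescent RT-PCR fragments separated by capillary electrophoresis. System: HepG2 transiently transfected with cis-regulated reporter units. Exposure: 24 h. Analysis: bidirectional, DMSO baseline.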

Measured: AC50

Hepatocyte nuclear factor 6 (Homo sapiens), sequence (Q9UBC0 whole entry, looked up, the tested form may be a part): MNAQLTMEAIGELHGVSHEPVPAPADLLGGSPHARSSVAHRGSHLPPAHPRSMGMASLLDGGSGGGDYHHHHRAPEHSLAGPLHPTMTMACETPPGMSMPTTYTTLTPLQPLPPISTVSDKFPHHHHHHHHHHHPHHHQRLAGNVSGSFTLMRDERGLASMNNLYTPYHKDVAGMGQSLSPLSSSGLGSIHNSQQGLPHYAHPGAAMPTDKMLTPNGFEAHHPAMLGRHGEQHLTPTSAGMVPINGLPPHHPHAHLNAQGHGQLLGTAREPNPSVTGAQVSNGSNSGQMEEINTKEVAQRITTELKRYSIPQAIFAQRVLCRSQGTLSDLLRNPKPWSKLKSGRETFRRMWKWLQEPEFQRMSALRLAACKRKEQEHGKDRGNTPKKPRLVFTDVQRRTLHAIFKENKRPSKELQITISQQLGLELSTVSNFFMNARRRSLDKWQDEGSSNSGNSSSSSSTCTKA
Heat shock factor protein 1 (Homo sapiens), sequence (Q00613 whole entry, looked up): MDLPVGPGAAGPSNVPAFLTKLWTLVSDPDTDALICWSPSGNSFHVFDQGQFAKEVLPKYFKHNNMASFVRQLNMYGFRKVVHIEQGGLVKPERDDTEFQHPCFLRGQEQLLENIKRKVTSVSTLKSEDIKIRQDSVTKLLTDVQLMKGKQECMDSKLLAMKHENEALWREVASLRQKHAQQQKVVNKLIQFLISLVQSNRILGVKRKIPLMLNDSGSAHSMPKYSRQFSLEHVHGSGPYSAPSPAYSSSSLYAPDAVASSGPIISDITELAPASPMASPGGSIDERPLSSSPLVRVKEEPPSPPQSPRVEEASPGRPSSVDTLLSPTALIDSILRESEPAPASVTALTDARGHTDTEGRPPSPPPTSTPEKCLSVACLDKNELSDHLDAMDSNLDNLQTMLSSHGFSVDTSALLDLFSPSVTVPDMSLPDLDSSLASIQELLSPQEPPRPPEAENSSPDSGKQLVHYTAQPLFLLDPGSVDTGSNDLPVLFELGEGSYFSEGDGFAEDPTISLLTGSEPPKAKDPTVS
Hypoxia-inducible factor 1-alpha (Homo sapiens), sequence (Q16665 whole entry, looked up): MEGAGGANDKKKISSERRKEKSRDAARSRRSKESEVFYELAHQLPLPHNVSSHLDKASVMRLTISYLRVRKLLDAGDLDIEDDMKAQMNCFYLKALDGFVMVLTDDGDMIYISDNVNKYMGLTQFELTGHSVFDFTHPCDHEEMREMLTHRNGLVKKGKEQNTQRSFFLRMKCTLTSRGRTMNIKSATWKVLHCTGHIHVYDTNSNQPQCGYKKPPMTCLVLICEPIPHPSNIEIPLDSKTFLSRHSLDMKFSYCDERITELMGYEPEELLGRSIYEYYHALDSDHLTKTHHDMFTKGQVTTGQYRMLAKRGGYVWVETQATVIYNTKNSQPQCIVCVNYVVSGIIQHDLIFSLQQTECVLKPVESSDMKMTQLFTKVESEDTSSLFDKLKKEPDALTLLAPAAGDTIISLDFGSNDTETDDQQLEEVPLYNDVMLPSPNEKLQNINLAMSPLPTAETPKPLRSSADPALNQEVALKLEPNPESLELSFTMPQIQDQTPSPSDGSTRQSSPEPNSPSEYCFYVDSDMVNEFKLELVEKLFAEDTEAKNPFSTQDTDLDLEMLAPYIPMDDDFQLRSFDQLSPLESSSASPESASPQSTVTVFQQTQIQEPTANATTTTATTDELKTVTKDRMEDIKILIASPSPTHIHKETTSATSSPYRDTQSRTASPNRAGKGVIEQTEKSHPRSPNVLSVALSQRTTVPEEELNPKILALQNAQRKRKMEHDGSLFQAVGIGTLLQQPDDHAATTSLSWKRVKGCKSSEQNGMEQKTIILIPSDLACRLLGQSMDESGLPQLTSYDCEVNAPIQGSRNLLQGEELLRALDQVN

CCCCCCCCCCCCCCCCO
inactive: all assays above

CC(N)=O
inactive: [1] | [2] | [3] | [4] | [6] | [7] | [8]
active: [7] 133 µM

Cc1occc(=O)c1O
not listed: [1]
inactive: all other assays above

O=NO
not listed: [1]
inactive: all other assays above

COC(=O)[C@H]1[C@H]2C[C@@H]3c4[nH]c5cc(OC)ccc5c4CCN3C[C@H]2C[C@@H](OC(=O)c2cc(OC)c(OC)c(OC)c2)[C@@H]1OC
active: [8] 3.49 µM
not listed: [5] | [9]
inactive: all other assays above

CCC(C)N(C)C(=O)c1cc2ccccc2c(-c2ccccc2Cl)n1 (stereo not drawn)
inactive: [3] | [4] | [6]
active: [2] 89 µM | [7] 101 µM | [8] 97.4 µM

O=C1NC(=O)C(c2ccccc2)(c2ccccc2)N1
not listed: [5]
inactive: all other assays above

CCCC[C@H]1CN(CC2CCOCC2)C(=O)OC12CCN(C1(C)CCN(C(=O)c3c(C)ncnc3C)CC1)CC2
not listed: [1] | [7]
inactive: all other assays above

C/C=C/c1ccc(OC)cc1
not listed: [1]
inactive: all other assays above

CC(=O)O
not listed: [1] | [7] | [9]
inactive: all other assays above

Oc1ccc(O)cc1
not listed: [5]
inactive: all other assays above

CS(=O)(=O)c1ccc([C@@H](C[C@H]2CCC(=O)C2)C(=O)Nc2cnccn2)cc1Cl
not listed: [7]
inactive: all other assays above

C#CC(O)C(CC)CCCC (stereo not drawn)
active: [3] 157 µM | [6] 144 µM
inactive: all other assays above

CC(C)(O)c1ccc(CNC(=O)c2cccnc2Oc2ccc(F)cc2)cc1
inactive: all assays above

Oc1ccccc1O
not listed: [5]
inactive: all other assays above

O=C1CCCCC1
inactive: all assays above

CC(=O)[C@@]1(O)CC[C@H]2[C@@H]3CCC4=CC(=O)CC[C@]4(C)[C@H]3CC[C@@]21C
not listed: [5] | [9]
inactive: all other assays above

CC(C)(C)c1ccccc1
not listed: [1]
inactive: all other assays above

CCCCCCCC(=O)OC
active: [5] 68.3 µM
not listed: [1]
inactive: all other assays above

CO[C@@H]1COCC[C@@H]1N[C@@H]1CC[C@@](C(=O)N2CCc3ncc(C(F)(F)F)cc3C2)(C(C)C)C1
inactive: all assays above

C/C=C/C=C/C(=O)O
not listed: [1]
inactive: all other assays above

NC1CCCCC1
not listed: [1]
inactive: all other assays above

CC(=O)CC(c1ccccc1)c1c(O)c2ccccc2oc1=O (stereo not drawn)
not listed: [1] | [7] | [9]
inactive: all other assays above

CC(C)NCC(O)c1ccc(O)c(O)c1 (stereo not drawn)
not listed: [5] | [7] | [9]
inactive: all other assays above

O=C1OC(c2ccc(O)cc2)(c2ccc(O)cc2)c2ccccc21
inactive: [3] | [4]
active: [2] 70.1 µM | [6] 133 µM | [7] 146 µM | [8] 45.1 µM | [9] 4.42 µM
